DT40 TDP1 CPT: growth inhibition of DT40 Tdp1-/-;hTDP1 cells with camptothecin (screen for TDP1 inhibitors); chicken DT40 Tdp1-/-;hTDP1 cells + 20 nM CPT, ATP luminescence, 48 h; Potency, µM (top dose mostly 46.2 µM), hits mostly inhibitors; hit rate 12% among 420,000; further: nearly all actives have a fitted effect of over 55% in size
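Chicken DT40 Tdp1-/- cells complemented with human TDP1, 400 cells/well, exposed to compounds plus 20 nM camptothecin for at least 48 h at 37 C; viability read as ATP content by CellTiter-Glo luminescence.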
HT1080NT lethal: kills 2HG-producing HT-1080-NT fibrosarcoma cells. hit rate 1.6% among 360,000. HT-1080-NT fibrosarcoma viability, CellTiter-Glo ATP luminescence, 48 h. AID 686970. Potency, µM (doses to about 46.1 µM), hits mostly cytotoxic;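 further: NT is the 2HG producing partner of a matched IDH1 knockdown line; nearly all actives have a fitted effect of over 55% in size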
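HT-1080-NT fibrosarcoma cells (2HG-overproducing), 750 cells/well in RPMI with 5% FBS, dosed after 2 h and incubated 48 h at 37C. CellTiter-Glo luminescence normalized to DMSO and no-cell wells; concentration-response curves fitted and classed.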
DT40 TDP1 no CPT: qHTS for Inhibitors of human tyrosyl-DNA phosphodiesterase 1 (TDP1): qHTS in cells in absence of CPT; DT40 Tdp1-/- hTDP1 cells, no CPT, ATP luminescence, 48 h; Potency, µM (highest dose often 46.2 µM), hits mostly inhibitors; hit rate 15% among 420,000; AID 686978, 2013; further: nearly all actives have a fitted effect of over 55% in size
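Chicken DT40 Tdp1-/- cells complemented with human TDP1, screened without camptothecin (DMSO vehicle only), 400 cells/well. Compounds pin-transferred, cells incubated at 37 °C for at least 48 hr. Growth read as ATP-dependent luminescence (CellTiter-Glo, 30 min at RT).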
KB-3-1 tox: kills parental KB-3-1 adenocarcinoma cells | KB-3-1 viability, CellTiter-Glo ATP luminescence, 72 h | Potency, µM (top dose mostly 46.1 µM), actives largely listed as cytotoxic | hit rate 1.4% among 400,000 | AID 1347075; further: nearly all actives have a fitted effect of over 60% in size
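KB-3-1 cells, DMEM (no phenol red) + 10% FBS; compound by pin transfer, 72 h, 37 °C. Readout: CellTiter-Glo luminescence after 10 min. Data normalized, curve-fitted.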
KB-V1 MDR tox: KB-V1 MDR subline cytotoxicity; hit rate 3.4% among 400,000; Potency, µM (highest dose often 46.1 µM), actives largely listed as cytotoxic; KB-V1 MDR cells viability, CellTiter-Glo, 72 h; further: nearly all actives have a fitted effect of over 60% in size
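KB-V1 cells (P-gp-expressing MDR subline of KB-3-1) in phenol-red-free DMEM with 10% FBS were exposed to library compounds over a concentration series for 72 h at 37 degrees C. Viability read by CellTiter-Glo luminescence; concentration-effect curves fitted after normalization.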
HT1080 IDH1KD tx: kills HT-1080 cells with IDH1 knockdown; AID 686971; Potency, µM (highest dose often 46.1 µM), usual class: cytotoxic; hit rate 2% among 360,000; HT-1080 IDH1 knockdown viability, ATP luminescence, 48 h
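Cytotoxicity counter-line: IDH1KD HT-1080, 48 h, CellTiter-Glo. Curves classed by r2, magnitude and activity.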
Numbers stand for hits; i = inactive; ? = inconclusive; nt = no result shown; ! = not active in a repeat; [ ] = another dose, or the depositor's remark. Most compounds without a hit are left out; they make up all but 19% or so of the library. The call rests on the fitted dose curve; in most records, active means well fitted curve in the direction sought with a large enough effect; inconclusive means small, poorly fitted or top-dose-only effect, or another doubt; inactive means no such curve, though single readings can be large; an effect the other way counts as inactive or inconclusive.

SMILES	DT40 TDP1 CPT	HT1080NT lethal	DT40 TDP1 no CPT	KB-3-1 tox	KB-V1 MDR tox	HT1080 IDH1KD tx
COc1cc(OC)c(NC(=O)C2CCN(S(=O)(=O)c3ccc4c(c3)oc(=O)n4C)CC2)cc1Cl	i	nt	i	i	?	nt
Cc1csc2nc(COC(=O)COc3ccccc3F)cc(=O)n12	i	nt	i	i	i	nt
CC(C)C(NC(=O)c1c(F)cccc1F)C(=O)NC1CC(C)(C)NC(C)(C)C1 (stereo not drawn)	i	i	i	i	i	i
Cc1nc(SCC(=O)N2CCCCCC2)c2c(=O)n(C)c(=O)n(CC(C)C)c2n1	?	?	13µM	?	i	i
COc1ccc(CCNS(=O)(=O)CCNC(=O)c2ccc3c(c2)OCO3)cc1	i	i	?	i	i	i
COc1ccc(-c2cc(C(=O)NC3CC3)c3ccccc3n2)cc1	?	i	?	i	i	i
Cc1sc2ncnc(SCC(=O)Nc3cccc(S(N)(=O)=O)c3)c2c1C	i	i	?	i	i	?
Nc1nc(-c2ccccc2)cn1N	?	i	?	i	i	i
Cc1ccc(S(=O)(=O)N(C)CCCC(=O)Nc2ccc(C)cc2C)cc1	i	i	?	i	21µM	i
COc1cc(NC(=O)CN2C(=O)COc3ccc(S(=O)(=O)N4CCOCC4)cc32)cc(OC)c1	i	i	i	i	i	i
COc1ccc(NC(=O)Nc2ccc3nccnc3c2)cc1	25.9µM	i	20.6µM	i	?	i
Cc1csc2nc(-c3ccc(NS(=O)(=O)c4cccc(F)c4)cc3)cn12	?	nt	16.4µM	i	i	nt
CC1(C)Cc2c(sc3nnn(Cc4ccc(Cl)cc4)c(=O)c23)CO1	?	i	13µM	?	6.51µM	i
Fc1ccccc1C1c2cccn2CCN1C(=S)Nc1cccc(Br)c1 (stereo not drawn)	i	i	i	i	i	i
COc1ccc(S(=O)(=O)NC(=O)C2(C)CCN2C(=O)Cc2cc(C)cc(C)c2)cc1 (stereo not drawn)	i	i	i	i	i	i
CCC1CCCCN1S(=O)(=O)c1ccccc1 (stereo not drawn)	?	i	?	i	i	i
Cc1cccc(NC(=S)NC(=O)c2cc(-c3ccccc3)nc3ccccc23)c1	20µM	i	?	i	i	i
CCCCOCc1cc(CN2CCN(c3cccc(Cl)c3)CC2)c(O)c2ncccc12	16µM	nt	3.3µM	nt	nt	nt
Cc1cc(SCc2ccc(Cl)cc2Cl)nc(=O)[nH]1	?	i	10µM	?	i	?
O=C(NCc1ccccc1)c1cc2ccc(O)cc2oc1=O	?	i	?	i	i	i
CC(C)n1c(SCC(=O)N2c3ccccc3Sc3ccccc32)nc2c1c(=O)n(C)c(=O)n2C	21µM	i	16µM	i	i	i
Cc1cc(Cl)ccc1C(O)c1ncc(-c2ccccc2Cl)[nH]1 (stereo not drawn)	21µM	?	?	i	i	?
Cc1ccc2c(c1)C(c1ccc(F)cc1)N(C(=O)c1ccc(OC(C)C)cc1)CC(=O)N2 (stereo not drawn)	?	nt	?	i	i	nt
O=c1oc(=S)oc2c1[C@H](c1ccc(Cl)cc1)O[C@H](C1CCCC1)C2	?	i	23.1µM	i	i	i
Cc1ccc2c(CC(=O)N(Cc3ccc(N(C)C)cc3)Cc3ccco3)coc2c1C	16µM	nt	18µM	?	i	nt
SMILES	DT40 TDP1 CPT	HT1080NT lethal	DT40 TDP1 no CPT	KB-3-1 tox	KB-V1 MDR tox	HT1080 IDH1KD tx
CCOC(=O)N1CCN(C(=O)c2ccc3c(c2)N(C)C(=O)/C(=C\c2ccc(OCC)c(OC)c2)S3)CC1	?	i	16µM	?	i	?
CC(=O)NCCNc1nc(NCc2ccccc2)nc2ccsc12	?	i	?	i	i	i
COC(=O)C1=C(N)Oc2cc(C)[nH]c(=O)c2C1c1ccccc1OC (stereo not drawn)	i	i	i	i	i	i
CC(C)n1ncc2c(C(=O)NCc3cccnc3)cc(C3CC3)nc21	i	i	?	i	i	i
COc1ccc(Nc2ncc3c(n2)CC(c2ccc(OC)cc2)CC3=O)cc1 (stereo not drawn)	?	i	12µM	i	i	i
CCN(CC)CCNC(=O)c1cc(-c2ccc(Br)s2)nc2ccccc12	18.4µM	18.4µM	18.4µM	i	?	?
COc1cccc(NC(=S)NN2CCN(C)CC2)c1	29.1µM	i	i	i	i	i[9.24 µM]
O=S(=O)(/N=C(/Sc1ccc(Cl)cc1)c1ccccc1)c1ccccc1	10µM	nt	14µM	i	i	nt
Cc1ccc2nc(NC(=O)CCNS(=O)(=O)c3cccs3)sc2c1	?	i	?	i	?	i
COc1ccc(-n2nc3ccc(NC(=O)c4c(OC)cccc4OC)cc3n2)cc1	16µM	nt	15µM	i	i	nt
CC1CCN(S(=O)(=O)N2CCCC(C(=O)NCc3ccc(F)cc3)C2)CC1 (stereo not drawn)	?	i	?	i	i	i
COc1ccc2cc(CN(CC3CCCO3)C(=S)Nc3ccccc3)c(=O)[nH]c2c1 (stereo not drawn)	5.17µM	25.9µM	6.51µM	5.8µM	20.6µM	14.6µM
COc1ccc(OCCSc2nnc(C)n2-c2ccccc2)cc1	29.1µM	i	25.9µM	i	i	i
Cc1cc(C)c(S(=O)(=O)N2CCN(C(=O)c3ccccc3OCc3c(C)noc3C)CC2)c(C)c1	?	i	i	i	7.3µM	i
COC(=O)c1ccc(COC(=O)CCC(=O)c2cccs2)cc1	i	i	i	i	i	i
COc1ccc(C(=O)Cn2c(Cl)nc3c2c(=O)n(C)c(=O)n3C)cc1	?	i	21µM	i	?	i
CCCCC(CC)C(=O)Nc1ncc([N+](=O)[O-])s1 (stereo not drawn)	?	?	?	?	?	18µM
CCn1c(CSc2nc3ccccc3s2)nnc1SCC(=O)c1ccc(Cl)cc1	16µM	i	21µM	i	i	?
CCCCc1ccc(NC(=O)c2cc(-c3ccc(C)c(F)c3)on2)cc1	i	nt	i	i	i	nt
CSC1=NSC2=NC(=O)/C(=C/c3coc4ccccc4c3=O)C(=N)N12	?	i	i	i	?	i
Cc1ccc(Cn2c(C(C)Nc3nc(-c4ccc(Cl)cc4)cs3)nc3cc(C(=O)NCCCO)ccc32)cc1 (stereo not drawn)	10µM	i	8.2µM	?	i	i
COC(=O)[C@@]1(Cc2ccc(OC)cc2)[C@H]2c3cc(C(=O)N4CCCC4)n(Cc4ccsc4Br)c3C[C@H]2CN1C(=O)c1ccccc1	?	?	?	18µM	?	?
CCNC(=S)N/N=C(\C)c1ccc(Cl)s1	4.11µM	i	4.11µM	i	?	i
COc1ccc(C(=O)NCC2CCCO2)cc1 (stereo not drawn)	i	i	i	i	i	i

Screening data from PubChem BioAssay.
